High-throughput results as filed in PubChem BioAssay.
The list is not random: actives were taken first. Their share in the collection is about 6.5%.
NADH enzymes: inhibitors of enzymes used to reach an NAD/NADH endpoint; actives 0.02% (n = 65,000); coupled PK/LDH NADH assays, four targets; IC50, µM (series often up to 10 µM);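 active = single-dose screening hits from any of four coupled enzyme assays that gave an IC50 when retested across doses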;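 also: the DPM-DC format reads NADH fluorescence rather than 340 nm absorbance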
Autofluor 339: intrinsic fluorescence of library compounds, ex339/em460 – biochemical, MLSMR library, data from DPM-DC assay, artefact control, profiling panel. compound autofluorescence, ex339/em460 nm, NADH buffer; active compounds read high; 1 = no-compound wells, NADH background. fluorescence fold increase at 10 µM. actives 5.5% (n = 65,000). AID 709;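 active = at 10 µM, mean starting fluorescence two-fold or more over control wells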;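 also: signal is the first read of a kinetic run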
Spn DPM-DC inh: inhibitors of Streptococcus pneumoniae diphosphomevalonate decarboxylase | purified DPM-DC, PK/LDH coupled NADH fluorescence | calls only at 10 µM | actives 0.49% (n = 65,000) | AID 556;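 active = the 320 compounds with the highest percent inhibition in the single-dose primary screen, excluding strongly autofluorescent ones, cut at about 32% in these data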;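 also: kinetic rate of NADH fluorescence loss reporting ADP formed by the decarboxylase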
A340 absorber: absorbance at 340 nm. compound absorbance at 340 nm, fold over control. fold change at 10 µM. 65,000 tested, under 10 active. AID 708;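 active = at 10 µM dose, initial 340 nm absorbance at least 2 fold that of control wells; inactive = change under 2 fold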;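 also: initial absorbance extrapolated from kinetic A340 decline of NADH oxidation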
Spn PMK inh: inhibitors of Streptococcus pneumoniae phosphomevalonate kinase; purified PMK, PK/LDH-coupled NADH absorbance 340 nm; inhibition, % at 10 µM; actives 0.49% (n = 65,000); AID 539;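 active = top-ranked compounds by inhibition in the single 10 µM screen, taking a fixed number of the strongest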
MK inhibit: inhibitors of Streptococcus pneumoniae mevalonate kinase | inhibition, % at 10 µM | actives 0.48% (n = 65,000) | purified MK, PK/LDH-coupled NADH absorbance 340 nm | AID 555;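 active = ranked among the strongest by inhibition in the single 10 µM screen, a fixed top-ranked set picked for dose follow-up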
Hits are given with their value; i = inactive; nt = no result given; + = active, no number; [ ] = remark or other dose.

SMILES	NADH enzymes	Autofluor 339	Spn DPM-DC inh	A340 absorber	Spn PMK inh	MK inhibit
CCCCOC(=O)COc1cc(C)cc2oc(=O)c3c(c12)CCC3	i	i	i	i	i	i
NCC1(c2ccc3c(c2)OCCO3)CCCC1	i	i	i	i	i	nt
c1ccc2c3c([nH]c2c1)CNCC3	i	i	i	i	i	i
CCC(C)NC(=O)c1c(N)n(CC2CCCO2)c2nc3ccccc3nc12 (stereo not drawn)	i	2.5	nt	i	i	i
CCOCC(=O)NC1CCSC1=O (stereo not drawn)	i	i	i	i	25	i
Cc1cc(OCc2nn[nH]n2)c2c3c(c(=O)oc2c1)CCCC3	i	3.8	nt	i	i	i
CCCCOCCCn1c(N)c(C(=O)OC(C)COC)c2nc3ccccc3nc21 (stereo not drawn)	i	2.4	nt	i	i	i
O=C(Cn1ncc2c3ccccc3n(Cc3ccccc3)c2c1=O)N1CCC2(CC1)OCCO2	i	i	i	i	i	i
Cn1cc(CCC(=O)N2CCC3(CC2)OCCO3)c2ccccc21	i	i	i	i	i	i
CN1CCc2nc(SCC(=O)OC(C)(C)C)c(C#N)cc2C1	i	2.3	nt	i	i	i
COCCNC(=O)c1c(NC(=O)c2ccco2)n(Cc2ccccc2)c2nc3ccccc3nc12	i	3.8	nt	i	i	i
COC(=O)c1c(C)n(Cc2ccc3c(c2)OCO3)c2ccc(O)cc12	i	i	i	i	i	i
Fc1ccccc1N1CCN(Cc2c(F)cccc2F)CC1	i	i	i	i	i	49
CCC(=NCC1CCCO1)c1c(O)n(-c2ccccc2)c(=O)[nH]c1=O (stereo not drawn)	i	i	i	i	i	i
CCOC(=O)C1=C(C)OC(N)=C(C#N)C12C(=O)Nc1ccc(C)cc12 (stereo not drawn)	i	i	i	i	i	i
c1ccc2c(c1)[nH]c1cnccc12	i	2.4	nt	i	i	i
Cc1cccn2c(NCC3CCCO3)c(C(C)C)nc12 (stereo not drawn)	i	3.6	nt	i	i	i
Cc1[nH]c2ccccc2c1/C=N/O	i	i	i	i	i	i
Cc1cc(N2CCOCC2)nc2ccc(NC(=O)CCC(=O)N3CCC4(CC3)OCCO4)cc12	i	4.8	nt	i	i	i
[N-]=[N+]=CC(=O)OC[C@H](N)C(=O)O	i	i	i	i	i	i
CN1CCN(C(=O)COc2ccc(-c3nc4ccccc4s3)cc2)CC1	i	i	i	i	i	i
CN1C(=O)N(C)C(=O)C2(Sc3ccccc3C2=O)C1=O	i	5	nt	i	i	i
CC1=CC(C)C(COC(N)=O)(COC(N)=O)C(C)C1 (stereo not drawn)	i	i	i	i	i	i
CCOc1cc(-c2nc3c(C)cccn3c2NCC2CCCO2)ccc1O (stereo not drawn)	i	3.9	nt	i	i	i
CCCCCCn1c(=O)c(C(=O)Nc2c(C)n(C)n(-c3ccccc3)c2=O)c(O)c2ccccc21	i	i	i	i	i	i
SMILES	NADH enzymes	Autofluor 339	Spn DPM-DC inh	A340 absorber	Spn PMK inh	MK inhibit
Fc1ccccc1N1CCN(Cc2ccc3c(c2)OCO3)CC1	i	i	i	i	i	i
Cc1c2cnn(CC(=O)N3CCC4(CC3)OCCO4)c(=O)c2c(C)n1Cc1ccc(F)cc1	i	i	i	i	29	i
COC(=O)C(O)(c1ccc2c(c1)CCCN2)C(F)(F)F (stereo not drawn)	i	i	i	i	i	i
CCOc1ccc(Br)c(C2(O)CC(C)N(C)CC2C)c1 (stereo not drawn)	i	i	i	i	i	i
Cc1c2ccncc2c(C)c2c1[nH]c1ccccc12	i	2	+[fluoresces]	i	i	i
COCCCn1c(N)c(C(=O)OC(C)COC)c2nc3ccccc3nc21 (stereo not drawn)	i	3.9	nt	i	i	i
CCOC(=O)c1c(N)n(CCN2CCCCC2)c2nc3ccccc3nc12	i	4.9	nt	i	i	i
CCC(C)NC(=O)c1c(N)n(Cc2ccc3c(c2)OCO3)c2nc3ccccc3nc12 (stereo not drawn)	i	4	nt	i	i	i
CN1C(=O)N(C)C(=O)C(CCc2ccccn2)(CCc2ccccn2)C1=O	i	i	i	i	i	i
C=CCOC(=O)COc1cc(C)cc2oc(=O)c3c(c12)CCC3	i	2.4	nt	i	i	i
O=C(CCCC1=NS(=O)(=O)c2ccccc2N1)N1CCC2(CC1)OCCO2	i	i	i	i	i	i
